# Several values for one entry are separate records, joined by “and”; a condition that tells them apart may be missing. Equal values may be shown once. Compounds without any hit were thinned out: in the full panel of roughly 83,000, 20% have a hit.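 Treatment: one concentration, 48 hours, 96-well format. Scoring: percent growth, with anything below 10 considered active.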 Activity calls are given as the source filed them.
# How the values were obtained:
# Experiment in all cases: NCI-60 one-dose screen, 48 h (100 = growth as untreated, 0 = no growth, -100 = all killed)
# Conditions in all cases: 10 µM unless noted
# [1] = tested on: HCT-15 colon
# [2] = tested on: HT29 colon
# [3] = tested on: SNB-75 CNS
# [4] = tested on: SNB-19 CNS
# [5] = tested on: U251 CNS
# [6] = tested on: PC-3 prostate
# [7] = tested on: SK-MEL-5 melanoma
# [8] = tested on: UACC-62 melanoma
# [9] = tested on: LOX IMVI melanoma
# [10] = tested on: SK-MEL-28 melanoma
# [11] = tested on: SK-MEL-2 melanoma
# [12] = tested on: EKVX NSCLC
# [13] = tested on: SN12C renal
# [14] = tested on: UO-31 renal
# [15] = tested on: TK-10 renal
# [16] = tested on: ACHN renal
# [17] = tested on: CAKI-1 renal
# [18] = tested on: A498 renal
# [19] = tested on: CCRF-CEM leukemia
# [20] = tested on: MOLT-4 leukemia
SMILES,growth [1],growth [2],growth [3],growth [4],growth [5],growth [6],growth [7],growth [8],growth [9],growth [10],growth [11],growth [12],growth [13],growth [14],growth [15],growth [16],growth [17],growth [18],growth [19],growth [20]
CCCCOC1NC(=O)NC(=O)C1(F)C(=O)OCC (stereo not drawn),70% (inactive) and 48.2% (inactive),74.1% (inactive) and 52.3% (inactive),78% (inactive) and 81.8% (inactive),101% (inactive) and 82.6% (inactive),91.6% (inactive),88.4% (inactive) and 85.6% (inactive),81% (inactive) and 66.9% (inactive),72% (inactive) and 52.8% (inactive),73.5% (inactive) and 52.5% (inactive),83.4% (inactive) and 70.7% (inactive),97.8% (inactive) and 101% (inactive),74.8% (inactive),90.2% (inactive) and 59.9% (inactive),55.2% (inactive) and 51.3% (inactive),65.5% (inactive) and 71.7% (inactive),82% (inactive) and 67.4% (inactive),45.3% (inactive) and 62.3% (inactive),78.9% (inactive) and 112% (inactive),72.6% (inactive),92% (inactive) and 65.2% (inactive)
O=C1C(=O)c2ccccc2C(O)=C1CC=C(Cl)Cl,25.8% (inactive) and 30.7% (inactive),31.4% (inactive) and 34.8% (inactive),54.3% (inactive) and 57.4% (inactive),52.9% (inactive) and 61.9% (inactive),42.5% (inactive) and 42.8% (inactive),35.3% (inactive) and 40.9% (inactive),48.4% (inactive) and 48.1% (inactive),55.7% (inactive) and 60% (inactive),16.7% (inactive) and 27.4% (inactive),70.1% (inactive),89.2% (inactive) and 77.8% (inactive),75.8% (inactive),68.8% (inactive) and 66.9% (inactive),55% (inactive) and 47.8% (inactive),75.8% (inactive) and 69.5% (inactive),52.6% (inactive) and 65% (inactive),39.4% (inactive) and 30.8% (inactive),81% (inactive) and 82.9% (inactive),44% (inactive) and 39.3% (inactive),20.5% (inactive) and 23.4% (inactive)
C(#CCN1CCOCC1)CCCN1CCOCC1,91% (inactive) and 99.6% (inactive),106% (inactive) and 105% (inactive),83.7% (inactive) and 104% (inactive),107% (inactive) and 108% (inactive),102% (inactive) and 98.7% (inactive),99.9% (inactive) and 93.2% (inactive),101% (inactive) and 104% (inactive),96.3% (inactive) and 96.5% (inactive),102% (inactive) and 99.6% (inactive),107% (inactive) and 110% (inactive),108% (inactive) and 117% (inactive),104% (inactive) and 83.1% (inactive),102% (inactive),97.6% (inactive) and 89.6% (inactive),109% (inactive) and 86.2% (inactive),101% (inactive) and 98.3% (inactive),98.1% (inactive) and 94.7% (inactive),87.1% (inactive) and 104% (inactive),107% (inactive),109% (inactive) and 113% (inactive)
O=C1C=CC(=O)N1Cc1ccco1,11.6% (inactive),34.1% (inactive),101% (inactive),91% (inactive),81.4% (inactive),81.6% (inactive),86.4% (inactive),86.4% (inactive),76.6% (inactive),113% (inactive),28.8% (inactive),103% (inactive),87.3% (inactive),62.6% (inactive),94.4% (inactive),5.76% (active),40% (inactive),110% (inactive),101% (inactive),79.5% (inactive)
O=C1C=CC(n2cc(F)c(=O)[nH]c2=O)O1 (stereo not drawn),57.8% (inactive),39.4% (inactive),79.8% (inactive),79% (inactive),82.2% (inactive),92.9% (inactive),60.4% (inactive),44.5% (inactive),54.8% (inactive),75.1% (inactive),109% (inactive),93.3% (inactive),64.4% (inactive),63.4% (inactive),75.7% (inactive),56.5% (inactive),46.5% (inactive),79.5% (inactive),50.4% (inactive),54.4% (inactive)
CN(C)C(=S)N(C)C,102% (inactive),95.6% (inactive),86.3% (inactive),110% (inactive),105% (inactive),92.9% (inactive),108% (inactive),108% (inactive),98.4% (inactive),118% (inactive),104% (inactive),127% (inactive),104% (inactive),98.4% (inactive),99.2% (inactive),104% (inactive),98.6% (inactive),–,97.5% (inactive),109% (inactive)
CC(NC(=O)CCl)c1ccccc1 (stereo not drawn),94.9% (inactive),104% (inactive),85.6% (inactive),103% (inactive),103% (inactive),95.2% (inactive),93.7% (inactive),102% (inactive),98.2% (inactive),111% (inactive),104% (inactive),99% (inactive),110% (inactive),98.8% (inactive),98.8% (inactive),106% (inactive),101% (inactive),83.9% (inactive),105% (inactive),101% (inactive)
Clc1ccc(/C=C/c2ccc3ccccc3n2)cc1,26.6% (inactive) and 96.4% (inactive) and 81.7% (inactive),2.32% (active) and 79.3% (inactive) and 71.1% (inactive),-21.1% (active) and 98.7% (inactive) and 88.1% (inactive),42.2% (inactive) and 96.2% (inactive) and 98.8% (inactive),16.3% (inactive) and 95.6% (inactive) and 87.1% (inactive),31.3% (inactive) and 271% (inactive) and 92% (inactive),24.4% (inactive) and 88.9% (inactive) and 81.9% (inactive),43.1% (inactive) and 78.5% (inactive) and 75.8% (inactive),18.3% (inactive) and 83% (inactive) and 82.5% (inactive),57.5% (inactive) and 166% (inactive) and 101% (inactive),10.7% (inactive) and 89.2% (inactive),57.6% (inactive) and 58.7% (inactive) and 66.2% (inactive),43.8% (inactive) and 97.7% (inactive) and 85.7% (inactive),69.7% (inactive) and 68.4% (inactive) and 58.1% (inactive),15.3% (inactive) and 132% (inactive) and 86.7% (inactive),55.8% (inactive) and 93.3% (inactive) and 83% (inactive),47.7% (inactive) and 68% (inactive) and 84.7% (inactive),61% (inactive) and 135% (inactive) and 114% (inactive),8.05% (active) and 97.1% (inactive) and 89.3% (inactive),30.9% (inactive) and 41.9% (inactive) and 76% (inactive)
O=C1c2cccnc2-c2ncccc21,111% [100 µM] (inactive),106% [100 µM] (inactive),93.8% [100 µM] (inactive),102% [100 µM] (inactive),100% [100 µM] (inactive),96.4% [100 µM] (inactive),103% [100 µM] (inactive),102% [100 µM] (inactive),99.7% [100 µM] (inactive),119% [100 µM] (inactive),122% [100 µM] (inactive),99.6% [100 µM] (inactive),108% [100 µM] (inactive),97.1% [100 µM] (inactive),97.1% [100 µM] (inactive),112% [100 µM] (inactive),103% [100 µM] (inactive),–,106% [100 µM] (inactive),117% [100 µM] (inactive)
O=[N+]([O-])c1ccc(NC2CCCCC2)nc1,106% (inactive) and 102% (inactive),106% (inactive) and 104% (inactive),102% (inactive) and 96.9% (inactive),103% (inactive) and 108% (inactive),107% (inactive) and 101% (inactive),105% (inactive) and 98% (inactive),112% (inactive) and 106% (inactive),104% (inactive) and 92.2% (inactive),94% (inactive),128% (inactive) and 111% (inactive),104% (inactive) and 107% (inactive),101% (inactive) and 106% (inactive),104% (inactive) and 108% (inactive),90% (inactive) and 76.3% (inactive),103% (inactive) and 101% (inactive),101% (inactive) and 97.5% (inactive),96.7% (inactive) and 95.7% (inactive),102% (inactive),103% (inactive) and 96.3% (inactive),95.2% (inactive) and 106% (inactive)
S=c1ccc2ccccc2[nH]1,102% (inactive) and 113% (inactive),96% (inactive) and 100% (inactive),94.9% (inactive) and 85.8% (inactive),99.3% (inactive) and 96.6% (inactive),96.7% (inactive) and 98.1% (inactive),86.3% (inactive) and 96.4% (inactive),100% (inactive) and 104% (inactive),100% (inactive) and 97.8% (inactive),102% (inactive) and 103% (inactive),109% (inactive) and 103% (inactive),97.9% (inactive) and 97.2% (inactive),107% (inactive) and 103% (inactive),101% (inactive),88.2% (inactive) and 80.9% (inactive),105% (inactive) and 108% (inactive),101% (inactive) and 109% (inactive),96.5% (inactive),110% (inactive),103% (inactive) and 101% (inactive),93.3% (inactive) and 100% (inactive)

# — PubChem BioAssay (NCI)
